Source: PubChem BioAssay (National Center for Advancing Translational Sciences (NCATS))
TrxR1 substrate = is turned over as a substrate by rat TrxR1; O89049; Potency, µM (doses to about 114 µM); purified TrxR1 substrate turnover, NADPH consumption readout; 390,000 tested, 0.01% active; AID 588456; further: nearly all actives have a fitted effect of over 50% in size
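Rat TrxR1, dispensed at 90 nM, was prereduced with 400 uM NADPH (final) for 5 min at ~22 deg C, then incubated with compound 15 min before 400 uM selenite. A first-read NADPH fluorescence drop versus no-compound background flagged substrates.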
GALK inhibitor = galactokinase (human) inhibition; P51570; AID 1868; Purified GALK, Kinase-Glo residual ATP luminescence; 270,000 tested, 0.007% active; Potency, µM (titrated, usually from 57.5 µM), usual class: inhibitors
Target sequence (P51570 whole entry, looked up): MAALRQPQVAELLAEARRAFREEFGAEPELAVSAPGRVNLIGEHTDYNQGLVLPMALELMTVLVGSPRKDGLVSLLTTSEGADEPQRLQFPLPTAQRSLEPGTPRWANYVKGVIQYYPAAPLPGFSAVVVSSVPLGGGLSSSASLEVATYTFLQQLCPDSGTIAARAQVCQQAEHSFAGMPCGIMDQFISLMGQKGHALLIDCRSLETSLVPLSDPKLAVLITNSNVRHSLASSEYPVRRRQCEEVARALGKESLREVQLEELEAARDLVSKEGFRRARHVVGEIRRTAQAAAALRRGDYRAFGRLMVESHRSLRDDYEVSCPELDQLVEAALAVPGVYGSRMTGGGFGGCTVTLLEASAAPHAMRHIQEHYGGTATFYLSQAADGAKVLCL
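The enzyme phosphorylates galactose (100 uM) using ATP (35 uM); inhibition is detected as higher residual ATP, quantified by bioluminescence after 1 h reaction at room temperature, pH 8.0.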
Nrf2 block = inhibitors of Nrf2 signaling. A549 ARE-Fluc reporter, luciferase luminescence, 18-24 h. Potency, µM (top dose mostly 46 µM), usual class: inhibitors. 360,000 tested, 2.1% active. AID 504444; further: nearly all actives have a fitted effect of over 60% in size
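A549 ARE_Fluc cells (5000/well, 5% FBS OPTI-MEM) pre-incubated 2 h, then treated with compounds 18-24 h at 37C/5% CO2 in concentration-response. CellTiter-Fluor viability read first; BugLite luciferase luminescence after 15 min at room temperature gives Nrf2 activity.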
rTrxR1 inhibitor = inhibitors of rat thioredoxin reductase 1. AID 588453. O89049. Potency, µM (highest dose often 114 µM), actives largely listed as inhibitors. 390,000 tested, 1% active. recombinant rTrxR1, NADPH fluorescence consumption, selenite substrate; further: nearly all actives have a fitted effect of over 65% in size
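Rat TrxR1 (90 nM in the dispensed reagent) was pre-reduced with 400 uM NADPH for 5 min at room temperature, then incubated with compound for 15 min. After 400 uM selenite was added, NADPH fluorescence (Ex 340/Em 450 nm) was followed for 8 min.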
A549 tox = counter-screen for Nrf2 inhibitors: cytotoxicity in A549 cells. AID 504648. Potency, µM (doses to about 46 µM), actives largely listed as inhibitors. A549 ARE-Fluc cells, CellTiter-Fluor viability, 18-24 h. 390,000 tested, 0.16% active
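A549 ARE_Fluc cells in 5% FBS OPTI-MEM were exposed to compounds in concentration-response for 18-24 h at 37 deg C. Viability was read by CellTiter-Fluor fluorescence (Ex 405/Em 525) after 30 min, before the luciferase read.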
Nrf2 activator = activators of Nrf2 (ARE) signaling | AREc32 ARE-luciferase reporter (MCF7-derived line), luminescence, 24 h | Potency, µM (top dose mostly 46.1 µM), usual class: activators | 410,000 tested, 0.31% active; further: nearly all actives have a fitted effect of over 65% in size
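AREc32_Fluc, 1000 cells/well, OPTI-MEM + 5% FBS, o/n 37 deg C 5% CO2; 23 nL cpd by pin tool, 24 hr; Steady-Glo 30 min RT, luminescence.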
Each line names hits and unclear results; the compound was inactive in the other large screens; ! = repeats disagree. Rows were chosen to be rich in hits. Some 3% of all compounds tested hit in one or more screens of this group. The call rests on the fitted dose curve; in most records, active means well fitted curve in the direction sought with a large enough effect; inconclusive means small, poorly fitted or top-dose-only effect, or another doubt; inactive means no such curve, though single readings can be large; an effect the other way counts as inactive or inconclusive.

COC(=O)CC1C(=O)NC2CCCCC2N1C(=O)CCl (configuration not stated)	Nrf2 block inconclusive, rTrxR1 inhibitor 20µM, Nrf2 activator inconclusive
CC(=O)Nc1ccc(Nc2nc(C)c([N+](=O)[O-])c(Nc3ccccc3)n2)cc1	Nrf2 block 16µM, A549 tox inconclusive
O=C(CC1Sc2ccccc2NC1=O)Nc1ccccc1[N+](=O)[O-] (configuration not stated)	none
COc1ccccc1C(=O)NC(=S)Nc1cccc2cc(O)ccc12	rTrxR1 inhibitor inconclusive (no result: GALK inhibitor)
Oc1c(C(c2ccccc2Cl)N2CCCC2)ccc2cccnc12 (configuration not stated)	rTrxR1 inhibitor 7.08µM
O=C(OCC#CCSc1nnc(-c2cccc3ccccc23)o1)c1sc(Cl)c(Cl)c1Cl	none (no result: TrxR1 substrate, GALK inhibitor, rTrxR1 inhibitor, Nrf2 activator)
O=C(Nc1ccc(F)c(Cl)c1)c1nsc(Cl)c1Cl	Nrf2 activator 3.2µM
CC(=O)Nc1ccc(/C=C/c2ccnc3ccccc23)cc1	none (no result: GALK inhibitor, Nrf2 block, A549 tox, Nrf2 activator)
O=C(Nc1cccc(C(=O)O)c1)/C(=C/c1cccc([N+](=O)[O-])c1)NC(=O)c1cccc(Br)c1	none (no result: GALK inhibitor)
CCN(CC)C(=O)[C@H]1C[C@H](CC(=O)NCC23CC4CC(CC(C4)C2)C3)C(=O)N2CCc3c([nH]c4ccc(Cl)cc34)[C@]12C	Nrf2 block 23.1µM (no result: GALK inhibitor)
COc1cc(NC(=O)C(CCS(C)(=O)=O)N2Cc3ccccc3C2=O)cc(OC)c1OC (configuration not stated)	none (no result: GALK inhibitor)
Cc1cc(C)c(S(=O)(=O)ON2C(=O)c3ccccc3C2=O)cc1C	rTrxR1 inhibitor 3.55µM
O=C(Nc1ccccc1N1CCOCC1)c1cc(-c2ccco2)nc2ccccc12	Nrf2 block 18µM
COc1ccc(CNC(=O)c2ccc(-c3nc(CSc4ccc(C)cc4)c(C)o3)cc2)cc1OC	Nrf2 block inconclusive (no result: GALK inhibitor)
Cc1ccc(OCC(=O)Nn2cnnc2)c(Br)c1	none
C#CCOCCOCCOCCNc1nc(N2CCN(C(=O)C([C@@H](C)CC)n3cc(C(N)COC(=O)C(F)(F)F)nn3)CC2)nc(N2CCN(C(=O)[C@H](CCCCN)n3cc(C(N)[C@H](C)CC)nn3)CC2)n1 (some centres not stated)	rTrxR1 inhibitor 50µM (no result: GALK inhibitor)
O=C(NC(c1ccc(Cl)cc1)c1c(O)ccc2ccccc12)c1ccccc1 (configuration not stated)	Nrf2 block 11.6µM, A549 tox inconclusive
COc1ccc(C(C)(C)C)cc1NC(=O)Nc1ccc2c(c1)OCO2	Nrf2 block 23µM, A549 tox inconclusive
COc1ccc(Cl)cc1NC(=O)C1CCN(S(=O)(=O)c2ccc3c(c2)CC(C)N3C(C)=O)CC1 (configuration not stated)	Nrf2 block inconclusive (no result: GALK inhibitor)
O=[N+]([O-])c1cccc(-c2noc(-c3ccco3)n2)c1	Nrf2 block inconclusive, Nrf2 activator 7.1µM
CCCCN1CC(c2nc3ccccc3n2CCCCOc2ccccc2C)CC1=O (configuration not stated)	none (no result: GALK inhibitor)
Cc1cccc(NC(=S)N/C(=N/S(=O)(=O)c2ccccc2)c2ccccc2)c1	Nrf2 block inconclusive, rTrxR1 inhibitor 15.8µM, Nrf2 activator inconclusive
Cc1ccc(NC(=O)C2CC(=O)N(Cc3ccccc3)C2)cc1S(=O)(=O)N1CCCCCC1 (configuration not stated)	Nrf2 block inconclusive
Cc1ccccc1-c1cc(C(=O)Nc2sc(C(=O)OC(C)C)c(C)c2C#N)c2ccccc2n1	Nrf2 block 2.59µM, A549 tox 7.31µM
CN(C)c1ccc(C(CNS(=O)(=O)c2ccccc2)N2CCc3ccccc32)cc1 (configuration not stated)	none (no result: GALK inhibitor, Nrf2 block)
CCC(=O)NC(c1ccc([N+](=O)[O-])cc1)c1c(O)ccc2ccccc12 (configuration not stated)	Nrf2 block 16.4µM, A549 tox inconclusive
C=C1CCN(C(Cc2ccccc2)C(=O)O)S(=O)(=O)c2ccccc21 (configuration not stated)	rTrxR1 inhibitor inconclusive (no result: GALK inhibitor, Nrf2 activator)
Cn1c(N)c(C(=O)COC(=O)c2cc(-c3ccco3)nc3ccccc23)c(=O)n(C)c1=O	rTrxR1 inhibitor 13µM (no result: GALK inhibitor)
Cc1cccc(N(C)S(=O)(=O)c2c(C(=O)N3CCCCCC3)c(C)n(C)c2C)c1	none (no result: GALK inhibitor)
CC(=O)Nc1cc(C(=O)NCc2ccc(C)cc2)ccc1S(=O)(=O)c1ccc(Cl)cc1	none (no result: GALK inhibitor, Nrf2 block)
Cc1ccc(CC(=O)N2CCN(c3ccc([N+](=O)[O-])cc3)CC2)cc1	Nrf2 block 21µM, A549 tox inconclusive
O=C(CSc1nc(-c2ccc(F)cc2)[nH]c1-c1ccc(F)cc1)Nc1ccc2c(c1)OCCO2	Nrf2 block inconclusive, A549 tox inconclusive (no result: GALK inhibitor)
CCc1ccccc1NC(=O)CSc1nc2c(oc3ccccc32)c(=O)n1C	none (no result: GALK inhibitor)
COc1ccc(/C=N/NC(=O)c2ccc(CSc3nc(C)cc(C)n3)cc2)cc1O	Nrf2 block 21µM
Cc1ccc(C)n1-c1nnc(N2CCC(C(=O)Nc3ccccc3Br)CC2)s1	rTrxR1 inhibitor inconclusive (no result: GALK inhibitor)
CCc1c(C#N)c(SCCC(=O)Nc2ccc(F)cc2)nc2c1C(=O)CC(C)(C)C2	Nrf2 block 18µM, A549 tox inconclusive
Cc1noc(Cn2c(=O)c3ccccc3n(CC(=O)Nc3ccc(Cl)cc3)c2=O)n1	none (no result: GALK inhibitor)
CCN(CC)C(=O)COC(=O)c1cc(-c2ccco2)nc2ccccc12	rTrxR1 inhibitor inconclusive, Nrf2 activator inconclusive
Cc1ccc(CNC(=O)c2cc3c(C)nc4ccccc4c3o2)cc1	Nrf2 block 18µM
COc1cccc(OCc2cc(C(=O)N3CCC(c4ccncc4)CC3)no2)c1	Nrf2 block 5.2µM
COc1cccc(N2CCN(c3ncnc4c3cnn4-c3ccc(C)cc3C)CC2)c1	Nrf2 block 18.4µM, A549 tox inconclusive
C=CC[C@H](CC(=O)N(CCO)Cc1ccccc1)C(=O)N[C@@H](COC(=O)[C@@H](CC=C)CC(=O)OC(C)(C)C)Cc1c[nH]c2ccccc12	Nrf2 block 21µM, A549 tox inconclusive (no result: GALK inhibitor)
Cc1ccc(NC(=O)c2ccc(N/N=C/c3cccc(O)c3)c([N+](=O)[O-])c2)cc1	Nrf2 block 18µM, A549 tox inconclusive
O=C1CC(C(=O)NC2CCCCC2)C(c2ccccc2)O1 (configuration not stated)	none
O=C1N[C@@H](Cc2c[nH]c3ccccc23)COC(=O)[C@H](Cc2ccc(F)cc2)C/C=C\C[C@H]1CC(=O)N(CCO)Cc1ccccc1	Nrf2 block 26µM, A549 tox inconclusive (no result: GALK inhibitor)
COc1ccccc1NS(=O)(=O)c1cc(C(=O)NC2CCN(Cc3ccccc3)CC2)ccc1C	Nrf2 block 5.8µM, A549 tox inconclusive (no result: GALK inhibitor)
CCOC(=O)CSC1=NC(=O)/C(=C/c2ccc(OC)cc2)S1	rTrxR1 inhibitor 16µM, A549 tox inconclusive
Cc1ccc(NC(=O)c2cc(S(=O)(=O)NCCC3=CCCCC3)ccc2F)cc1	Nrf2 block 14.6µM, A549 tox inconclusive
Cc1csc2ncnc(N3CCN(C(=S)Nc4ccc(C(F)(F)F)cc4)CC3)c12	Nrf2 block 26µM (no result: GALK inhibitor)
CCC(C)N(C(=O)CSc1nc(-c2cccs2)nc2ccccc12)C1CCS(=O)(=O)C1 (configuration not stated)	Nrf2 block 8.2µM, A549 tox inconclusive (no result: GALK inhibitor)
C#CCOCCOCCOCCNc1nc(N2CCN(C(=O)[C@H](CCCCN)n3cc([C@@H](N)C(C)CC)nn3)CC2)nc(N2CCN(C(=O)[C@H](Cc3cc4ccccc4[nH]3)n3cc([C@@H](N)CC(C)C)nn3)CC2)n1 (some centres not stated)	rTrxR1 inhibitor 25µM
CCN1CCN(Cc2c(O)ccc3c(C)cc(=O)oc23)CC1	rTrxR1 inhibitor inconclusive
